# High-throughput results deposited in PubChem BioAssay by National Center for Advancing Translational Sciences (NCATS).
# In the library only some 8% were active in any assay of this set; here they are far more common.
# HCMV antiviral – human cytomegalovirus inhibition; HFF cells, HCMV-luciferase reporter, 72 h; hits give low values; activity change, negative = inhibition, % at 57.5 µM; hit rate 4.5% among 410,000; in the data active = activity change below about -60%; inconclusive = no clear call, values can overlap the other calls; inactive = above about -39%; also: % is scaled to controls: 0 for no effect and ±100 for the full control effect
#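 Compounds were evaluated in HFFs infected with an HCMV luciferase reporter virus (MOI 1 PFU/cell). Luciferase in lysates collected 72 h post infection served as the replication measure.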
# LASV entry inh – inhibitors of Lassa virus binding or cell entry; hit rate 1.2% among 300,000; Lassa virus pseudotype entry inhibition, cell reporter; Potency, µM (top dose mostly 37.9 µM), inactives show at the highest dose activity change, negative = inhibition, hits mostly inhibitors; calls by dose curve; tested in HEK293 cells; also: potency is read from the fitted curve at half-maximal effect; % is scaled to controls: 0 for no effect and ±100 for the full control effect; nearly all actives have a fitted effect of over 50% in size
# SARS PLpro yeast – inhibitors of SARS-CoV papain-like protease in yeast; S. cerevisiae expressing SARS-CoV PLpro, growth rescue; Potency, µM (series often up to 32.9 µM), without a hit: at the highest dose activity, positive = growth rescue, actives largely listed as activators; hit rate 0.19% among 330,000; AID 485353; calls by dose curve; also: potency is read from the fitted curve at half-maximal effect; 0% is about no effect; nearly all actives have a fitted effect of over 55% in size
# FMDV antiviral – foot and mouth disease virus antiviral activity; Potency, µM (highest dose often 57.9 µM), for inactives: at the highest dose activity change, negative = inhibition, actives largely listed as inhibitors; FMDV antiviral cell-based qHTS; hit rate 1.2% among 410,000; AID 1159524; calls by dose curve; tested in HEK293T cells; also: read-out not given here; potency is read from the fitted curve at half-maximal effect; % is scaled to controls: 0 for no effect and ±100 for the full control effect; nearly all actives have a fitted effect of over 45% in size
# MARV entry inh – Marburg virus entry inhibition; Marburg virus pseudotyped entry inhibition, cell reporter; Potency, µM (series often up to 37.8 µM), for the others: top-dose activity change, negative = inhibition, hits mostly inhibitors; hit rate 1.8% among 300,000; AID 540276; calls by dose curve; tested in HEK293 cells; also: potency is read from the fitted curve at half-maximal effect; % is scaled to controls: 0 for no effect and ±100 for the full control effect
# HCV inh – blocks hepatitis C virus; Huh7.5.1 HCVcc-Cre infection, luciferase reporter, 44 h; Potency, µM (highest dose often 41.8 µM), for the others: at the top dose activity change, negative = inhibition, hits mostly inhibitors; hit rate 3.4% among 340,000; AID 651820; active = well fitted inhibition curve with a large enough effect; inconclusive = small, poorly fitted or top-dose-only effect, or another doubt; inactive = no such curve, though single readings can be large or run the other way; also: potency is read from the fitted curve at half-maximal effect; % is scaled to controls: 0 for no effect and ±100 for the full control effect
#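 Seed cells (1,000/well) for 4 h; treat with compound and infect with HCVcc-Cre, moi about 0.5. Incubate 44 h, then detect luciferase activity.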
# Numbers without * were called inactive; ? = inconclusive; nt = no result given; [ ] = another dose, or the depositor's remark.
SMILES,HCMV antiviral,LASV entry inh,SARS PLpro yeast,FMDV antiviral,MARV entry inh,HCV inh
CCOc1c(Br)cc(/C=N\NC(=O)c2ccccc2)cc1OC,-63*,12%,-6%,-28%,?,?
COc1ccc(N(C)S(=O)(=O)c2ccc(Cl)c(C(=O)NCCc3ccc(Cl)cc3)c2)cc1,-27,?,-1%,-14%,?,10µM*
COc1ccc(CNC(=O)CCc2c(C)nn(-c3ccc(N4CCCCC4)nn3)c2C)cc1,-20,-27%[46.1 µM],nt,5%,nt,nt
COc1ccc(N2CCN(C(=O)CSc3nnnn3-c3ccc4c(c3)OCCO4)CC2)cc1,?,2.9µM*,3%,nt,-6%,7.9µM*
CCn1c(C(=O)NCc2ccc(F)cc2)cc2oc3ccccc3c21,-69*,?,nt,0%,3.5µM*,nt
CCCCC(CC)CNC(=O)c1cc2ccccc2c(=O)o1 (stereo not drawn),-19,5%,-22%,11%,3%,27%
CC(=O)Nc1cc(-c2ccc(N3CCN(C)CC3)cc2)cn2c(-c3ccccc3)cnc12,-60*,nt,nt,-8%,nt,nt
Cc1cc(C)n(-c2nc3cc(Cl)ccc3nc2N2CCN(c3cccc(C)c3C)CC2)n1,14,10%[46.1 µM],nt,-25%,13%[46.1 µM],nt
COc1ccc(NC(=O)c2ccc(Cl)nc2)cc1S(=O)(=O)N1CCCCC1,-3,-17%,-1%,?,?,11µM*
O=C(NCCc1ccc(Cl)cc1)c1c2c(nc3ccccc13)C(=O)N(C1CCCCC1)C2,13,1%[46.1 µM],nt,-16%,nt,nt
O=C(OCCOc1ccccc1)c1cc(S(=O)(=O)N2CCOCC2)c(Cl)cc1Cl,-63*,nt,nt,?,nt,nt
O=C1C2=C(NC(=S)NC2c2ccc(Cl)cc2)NC(c2ccc(Cl)cc2)N1c1ccc(Cl)cc1 (stereo not drawn),34,-1%,-3%,?,16µM*,-26%
O=C(Nc1cccc(-c2nc3ccccc3[nH]2)c1)c1cccc(NC(=O)c2ccco2)c1,-102*,?,3%,32µM*,13µM*,3.5µM*
Cc1cc(C)c(OCCOCCn2c(-c3ccc(Cl)cc3)nc3ccccc3c2=O)c(C)c1,29,?,nt,8%,12%[46.1 µM],nt
COc1ccc(S(=O)(=O)NCCN2CCOCC2)c(C)c1C,39,10%[46.1 µM],0%,27%,-2%[46.1 µM],16%
Cc1ccccc1CN1C(=O)c2ccccc2S1(=O)=O,?,5%[46.1 µM],-2%,-17%,-1%[46.1 µM],11%
Cc1cccc(-n2c(-c3ccccc3)cn3c4c(=O)[nH]c(=O)n(C)c4nc23)c1,5,?,nt,-3%,-2%[46.1 µM],nt
CC(=O)N1CCC[C@H]1C(=O)N1CCc2c(cnc(C)c2CNC(=O)/C=C/c2cccs2)C1,nt,nt,nt,6%,nt,nt
CCc1ccccc1N(C)C(=O)c1cc2c(=O)oc3ccccc3c2s1,-9,?,nt,?,8%[46.1 µM],nt
Cc1ccc(S(=O)(=O)CCSc2ccc(C(F)(F)F)cn2)cc1,27,nt,0%,-15%,nt,2%
CC(C)(C)c1ccc(Cn2c(=O)cnc3ccccc32)cc1,-81*,10µM*,-3%,13µM*,?,?
COCCN=c1scc(-c2ccc3c(c2)NC(=O)CO3)n1/N=C(\C)c1ccc(O)cc1,?,?,1%,0%,?,?
Cn1nnnc1SCc1nc2scc(-c3ccccc3)c2c(=O)[nH]1,12,nt,-2%,?,nt,-30%
O=C(CC1N=C2c3ccccc3N=C(SCc3cccc(Cl)c3)N2C1=O)NCCc1ccccc1 (stereo not drawn),16,?,nt,-9%,nt,nt
COc1ccc2c(c1)c1c(c(=O)n(-c3ccc(OC)c(OC)c3)c(=O)n1CC(=O)N1CCCC1)n2C,15,1%[46.1 µM],nt,3%,nt,nt
SMILES,HCMV antiviral,LASV entry inh,SARS PLpro yeast,FMDV antiviral,MARV entry inh,HCV inh
CC1CC(C)CN(S(=O)(=O)c2ccc(Oc3ccc([N+](=O)[O-])cc3)cc2)C1 (stereo not drawn),-72*,4%,?,?,?,?
Cc1ccc(-c2nc(-c3cc4c([nH]c3=O)CC(C)(C)CC4=O)sc2C)cc1,-13,2%[46.1 µM],nt,1%,?,nt
CCOC(=O)c1cn(-c2ccc([N+](=O)[O-])cc2)c2cc(Cl)c([N+](=O)[O-])cc2c1=O,-18,?,5%,-22%,30%,18%
c1ccc2c(-c3c[nH]c4ccccc34)c3ccccc3nc2c1,-91*,-7%,-31%,-36%,?,?
Cc1cccc(N=C2NN=C(c3ccc4c(c3)OCCO4)CS2)c1,107,?,3%,4%,?,-25%
CCN(CC)C(=O)c1sc2c(c1C)c(=O)n(-c1ccc(C)c(C)c1)c(=O)n2CC(=O)Nc1ccc(F)cc1,13,8%[46.1 µM],nt,0%,nt,nt
CCCCOc1ccc(CNC(=O)c2cccc(NC(=O)N3CCSc4ncccc43)c2)cc1,0,-15%[46.1 µM],nt,22µM*,nt,nt
CCC(c1nnnn1Cc1ccccc1)N1CCC(n2c(=O)[nH]c3ccccc32)CC1 (stereo not drawn),-61*,nt,nt,?,nt,nt
Clc1ccc(SCc2csc(N3CCOCC3)n2)cc1,-19,3%,-3%,-11%,-17%,?
COc1ccc(C=NNC(=O)CCCC(=O)NN=Cc2ccc(OC)c(O)c2)cc1O,-69*,1%,nt,-15%,-2%,1%
Cc1ccc(NC(=O)CCCN2C(=O)c3cccc4cccc(c34)C2=O)cc1,-73*,?,14%,?,-20%,?
Cc1ccc(-c2csc3nc[nH]c(=O)c23)cc1,?,?,-7%,-10%,-1%[46.1 µM],-11%
COc1ccc([C@@H]2[C@@H](C(=O)N3CCOCC3)CC(=O)N2S(=O)(=O)c2ccc(F)cc2)cc1,4,nt,nt,nt,nt,nt
O=C(CNc1ccccc1)N/N=C/c1c(O)ccc2ccccc12,-89*,nt,1%,8%,nt,10µM*
COc1ccccc1N(C)S(=O)(=O)c1ccc(C(=O)NCCc2ccc(F)cc2)cc1,-33,?,-4%,-21%,-14%,?
CCc1nc2nc(C)c(NS(=O)(=O)c3ccc(C(C)(C)C)cc3)c(=O)n2[nH]1,-1,15%[46.1 µM],nt,6%,-4%[46.1 µM],nt
COc1ccc(-c2[nH]c(-c3cccc(OC)c3)nc2SCC(=O)NCc2ccco2)cc1,6,nt,-16%,-1%,3%,11µM*
CCC(C(=O)Nc1cccc(S(=O)(=O)N(C)c2ccccc2)c1)c1ccccc1 (stereo not drawn),-2,11µM*,-1%,0%,?,?
CCCCCCCCCCCCCCCC(=O)OC[C@H](COP(=O)([O-])OCC[N+](C)(C)C)OC(C)=O,nt,nt,nt,-1%[6.7 µM],nt,nt
CCOC(=O)c1ccoc1CN1CCN(S(=O)(=O)c2ccc(C)c(C)c2)CC1,-63*,-26%,-10%,-23%,-23%,?
Cc1cccc(CNC(=O)c2c3n(c(C)cc2=O)-c2ccccc2SC(c2ccsc2)C3)n1 (stereo not drawn),nt,nt,nt,-15%,nt,nt
CC(C)(C)c1csc(NC(=O)c2ccc(Cl)s2)n1,?,?,-12%,-40%,?,8.9µM*
CCCc1cc(N2CCCC2)n2nc(C)c(-c3ccccc3)c2n1,?,-27%,?,-7%,-29%,?
NC(=S)NN=C1c2cc(OCCN3CCOCC3)ccc2-c2ccc(OCCN3CCOCC3)cc21,nt,?,0%,18µM*,?,4µM*
